These results are taken from PubChem BioAssay (NCI).

This is part of a sample that, as a whole, favours compounds with a hit. Of some 83,000 tested, about 20% had one in any assay.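 How to read the values: 0–100, growth inhibition (40 = 60% inhibited); 0, no net growth; -100 to 0, cell death (-40 = 40% of starting cells died; -100 = all dead).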 Unmarked numbers belong to inactive results. The source made the active and inactive calls.

The subject of this assay is HS 578T breast. As to the kind of experiment: NCI-60 one-dose screen, 48 h (100 = growth as untreated, 0 = no growth, -100 = all killed). The settings on record: 10 µM unless noted. The protocol:
Growth inhibition of the HS 578T human tumor cell line is measured as a screen for anti-cancer activity. Cells are grown in 96 well plates and exposed to the test compound for 48 hours. Compounds are tested at a single concentration, which is 10^-5 M for most compounds. The reported endpoint is percent growth (GI% or GIPRCNT), where numbers from 0 - 100% represent growth inhibition, and numbers from -100% - 0 represent cell death. For example, a value of 40 represents 60% growth inhibition. A value of 0 means no net growth occurred over the course of the experiment. A value of -40 indicates 40% of cells at the beginning of the experiment died by the end of the experiment. A value of -100 means all cells are dead at the end of the experiment.
NCI-60 Human Tumor Cell Lines Screen was performed using the standard one-dose NCI protocol, which is described in more detail at https://dtp.cancer.gov/discovery_development/nci-60/default.htm.
Compounds with GIPRCNT values below 10 were considered active. Activity score was based on GIPRCNT using the following formula: […]
Score is 0 for GIPRCNT values of 100 or above, 50 for GIPRCNT values of 0, and 100 for GIPRCNT values of -100.
For the molecule `COc1c(F)ccc(C(=O)Nc2ccc3nc(NC(=O)C4CCCN(S(=O)(=O)c5cccc(C(F)(F)F)c5)C4)sc3c2)c1F` (stereo not given), the growth was 61.1%.
With `COc1cc2c(c(OC)c1OC)C(=O)CC(c1cccc(NC(=O)[C@@H](N)CC(C)C)c1)O2` (stereo not given in full) the figure was 88.4%; with `COc1ccc(/C=C/c2nc3ccccc3c(=O)n2CC(=O)Nc2ccc(Cl)cc2)cc1`, 23.3%.
Then `Cc1occc1C(=O)NN1C(=O)/C(=C/C=C/c2ccc([N+](=O)[O-])o2)SC1=S`, with 19.4%.
Then `C/C(=N\N=C1/C(=O)Nc2ccccc21)c1ccc2c(c1)Nc1ccccc1S2`, with 72.1%; and `O=C(Cn1c(/C=C/c2ccccc2)nc2ccccc2c1=O)Nc1ccccc1`, with 82.5%.
`Cc1cnc(C(=O)NNc2nc3cc(F)ccc3n3c(C(=O)N4CC5CC(C4)N5)ccc23)cn1`: the growth was 62.9%.
With `Cn1cc(-c2cc3nc(-c4c[nH]c5ccc(Cl)cc45)cc(N)n3n2)c2ccccc21` the figure was -27.1% (active); with `C=C1CCC2C3(C)COC(c4cccs4)OC3CCC2(C)C1CC(Sc1ccccc1)C1=CCOC1=O` (stereo not given), 112%.
With `CC1(C)CC[C@]2(C(=O)O)CC[C@]3(C)C(=CCC4[C@@]5(C)C[C@@H](O)[C@@H]6OC(c7cccc(Br)c7)OC[C@@]6(C)C5CC[C@]43C)C2C1` (stereo not given in full) the figure was 65.3%; with `COc1ccc(C2(SCCNCc3cc(N(C)C)ccn3)c3ccccc3C=Cc3ccccc32)cc1`, -3.79% (active); with `COc1ccc(-c2ccnc(SCc3cc4cc(OC)ccc4[nH]c3=O)n2)cc1`, 28.2%.
Then `Clc1cccc(-c2ccc(OCCCN3CCN(c4ccncc4)CC3)cc2)c1`, with -2.27% (active).
Turning to `Cc1cc(=O)oc2cc(OCCOc3ccc(/C=C/C(=O)Nc4ccccc4N)cc3)ccc12`, the growth was 40.6%.
Then `NS(=O)(=O)c1ccc(N=Nc2c(O)n(CC(=O)Nc3ccccc3Cl)c3ccccc23)cc1`, with 50.5%; and `Cn1cc(-c2nnc(N)nc2-c2c[nH]c3ccc(F)cc23)c2cccnc21`, with 42%.
Turning to `CN(C)c1nc(NCCNS(=O)(=O)c2ccc(C3=Nc4c(N)nc(N)nc4NC(c4ccc(Cl)cc4)C3)cc2)nc(Nc2ccc(F)cc2)n1` (stereo not given), the growth was 56.3%.
Then `Cc1ccc(C(=O)CSc2nc3ccc(C)cc3c(=O)n2-c2ccc(F)cc2)cc1`, with -8.71% (active); and `COc1cc2oc(-c3cccc(NC(=O)[C@H](CC(N)=O)NC(=O)OC(C)(C)C)c3)cc(=O)c2c(OC)c1OC`, with 83.1%.
Then `COc1ccc2[nH]cc(-c3cc(N)n4nc(-c5cn(C)c6ccccc56)cc4n3)c2c1`, with -7.76% (active).
With `NS(=O)(=O)c1ccc(-n2cc(-c3cccc(NC(=O)c4cc(N5CCOCC5)cc(C(F)(F)F)c4)c3)nn2)cc1` the figure was 47.9%; with `CN1CCN(c2ccc(C(=O)/C=C/c3ccc(Br)cc3)cc2)CC1`, 89.6%.
In the case of `COc1cc(OC)cc(C(=O)Nc2cccc(-c3cn(-c4ccc(S(N)(=O)=O)cc4)nn3)c2)c1`, the growth is 70.3%.
Regarding `CCN(CC)c1ccnc(CNCCSC(c2ccccc2)(c2ccccc2)c2ccc(OC)cc2)c1`, the growth is -33.2% (active).
`Cc1ccc(-c2nc(C#N)c(S(=O)(=O)N3CCN(S(=O)(=O)c4ccccc4)CC3)o2)cc1`: the growth is 65.5%.
Then `COc1ccc(C(=O)/C=C/c2ccc(Oc3nc(Nc4ccc(F)cc4)nc(N(C)C)n3)c(OC)c2)cc1`, with 58.3%.
With `COc1ccc(C2=NN(C(C)=O)C(c3ccc(OCc4ccc(Cl)cc4)c(OC)c3)C2)cc1OC` (stereo not given), the growth was 56.3%.
Then `NS(=O)(=O)c1ccc(CCNC(=O)CSc2ccc(-c3ccc(Br)cc3)nn2)cc1`, with 73.1%; and `O=C(NNc1nc2cc(F)ccc2n2c(C(=O)N3CCN(C4CC4)CC3)ccc12)c1ncccn1`, with 66.5%.
With `COc1ccc(-c2nc3cc(C)ccc3n2CC(=O)N=Nc2c(O)[nH]c3ccc(Br)cc23)cc1` the figure was 20.3%.
Then `CC1(C)CC[C@]2(C(=O)O)CC[C@]3(C)C(=CCC4[C@@]5(C)C[C@@H](O)[C@@H]6OC(c7ccccc7Br)OC[C@@]6(C)C5CC[C@]43C)C2C1` (stereo not given in full), with 31.9%.
For the molecule `COc1c(F)ccc(C(=O)Nc2ccc3nc(NC(=O)C4CCCN(S(=O)(=O)c5ccc(Br)s5)C4)sc3c2)c1F` (stereo not given), the growth is 58.8%.
Then `C/C(=N\N=C1/C(=O)Nc2ccc(Cl)cc21)c1ccc2c(c1)Nc1ccccc1S2`, with 9.82% (active); and `Cn1cc(-c2cc3nc(-c4cn(C)c5ncccc45)cc(N)n3n2)c2ccccc21`, with -13% (active).
Then `COc1ccc(N2N=C(c3ccc4c(c3)OCO4)CC2c2cccc(NC(=O)CCCNS(=O)(=O)c3ccc(F)cc3)c2)cc1` (stereo not given), with 67.2%; and `O=C(COc1ccc(NC(=O)Nc2ccc(Cl)c(Cl)c2)cc1)N=Nc1c(O)[nH]c2ccc(Cl)cc12`, with -13.7% (active); and `O=C(c1ccc(OCCN2CCOCC2)cc1)C1[C@H](c2ccc(Cl)cc2)[C@@H](c2ccccc2)NC12C(=O)Nc1ccc(Cl)cc12` (stereo not given in full), with 59.1%.
Turning to `CCOC(=O)/C=C/c1cccc2c1C(=O)NC(C)(c1cc3cc(Br)ccc3oc1=O)N2` (stereo not given), the growth was 63.2%.
As for `O=C(CN1C(=O)/C(=C/c2ccccc2Cl)SC1=S)N1CCOCC1`, the growth is 106%.
Then `CC1(C)CC[C@]2(C(=O)O)CC[C@]3(C)C(=CCC4[C@@]5(C)C[C@@H](O)[C@@H]6OC(c7ccco7)OC[C@@]6(C)C5CC[C@]43C)C2C1` (stereo not given in full), with 31.2%.
